Assay [1] in a line: ATG_CRE_CIS: Attagene CIS-FACTORIAL HepG2 Assay for human cAMP Responsive Element (CRE) binding protein 3 (AID 2282926). As to conditions: HepG2 CRE cis-reporter, Attagene multiplexed mRNA; actives raise or lower the signal. The essentials: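 Human liver HepG2, transient MRTU transfection, 24 h compound exposure. Total RNA → oligo(dT) RT → PCR → 6-FAM primer extension → HpaI cut → CE. Activity called both directions vs DMSO.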

Assay [2] addresses CCAAT/enhancer-binding protein beta (Homo sapiens) (UniProt P17676). Description: ATG_C_EBP_CIS: Attagene CIS-FACTORIAL HepG2 Assay for human CCAAT/Enhancer Binding Protein (C/EBP) beta (AID 2282927). To be noted: HepG2 Attagene cis-factorial transcription factor reporter; actives raise or lower the signal. The essentials: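 RT-PCR/capillary electrophoresis fluorescence of reporter mRNA, 24 h post-dose, in HepG2 cells carrying transfected cis-promoter reporter units. Bidirectional curve fitting against DMSO baseline captures gain or loss of signal.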

A short description of assay [3]: ATG_CMV_CIS: Attagene CIS-FACTORIAL HepG2 Assay for human CMV (Internal Marker) (AID 2282928).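 Note: endpoint acts as a background internal control marker rather than a target.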 As to conditions: HepG2 CMV promoter reporter, transcription factor profiling; actives raise or lower the signal. The essentials:
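Endogenous transcription factor activity read in HepG2 via transfected cis-promoter reporter units. After 24 h dosing, reporter mRNA measured by RT-PCR/capillary electrophoresis; gain or loss of signal fit relative to DMSO.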

Assay [4] is described as follows: ATG_DR4_LXR_CIS: Attagene CIS-FACTORIAL HepG2 Assay for human Liver X Receptor (LXR), DR4 submotif (AID 2282929). As to conditions: HepG2 Attagene DR4 cis-reporter, mRNA transcription; actives raise or lower the signal. The procedure, abridged: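 After transient transfection with multiplexed cis-promoter reporter units, HepG2 cells received test chemicals for 24 h. Reporter mRNA induction, detected by fluorescence after RT-PCR and capillary electrophoresis, was scored relative to DMSO.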

For assay [5], the target named is Aryl hydrocarbon receptor (Homo sapiens) (UniProt P35869). In words: ATG_Ahr_CIS: Attagene CIS-FACTORIAL HepG2 Assay for human Aryl Hydrocarbon Receptor (Ahr) (AID 2282930). As to conditions: HepG2 AhR cis-factorial reporter transcription; actives raise or lower the signal. The procedure, abridged: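 HepG2 cells transiently transfected with cis-element-driven multiplexed reporter transcription units; endogenous transcription factor activity measured as reporter mRNA 24 h after dosing. RT-PCR, 6-FAM labelling, HpaI digestion, capillary electrophoresis; bidirectional fitting versus DMSO baseline.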

Assay [6] in a line: ATG_AP_1_CIS: Attagene CIS-FACTORIAL HepG2 Assay for human Activator Protein 1 (AP-1) (AID 2282931). To be noted: HepG2 Attagene cis-factorial AP-1 reporter mRNA; actives raise or lower the signal. The essentials: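 After 24 h incubation with test chemical, RNA from transfected HepG2 cells was reverse-transcribed, amplified, fluorescently labelled and digested before capillary electrophoresis. Reporters were driven by cis-regulatory promoters; activity fitted bidirectionally versus DMSO.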

Assay [7] in a line: ATG_AP_2_CIS: Attagene CIS-FACTORIAL HepG2 Assay for human Activator Protein 2 (AP-2) (AID 2282932). To be noted: HepG2 AP-2 cis-reporter, Attagene transcription factor profiling; actives raise or lower the signal. The essentials:
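Bidirectional curve fitting against DMSO was applied to reporter mRNA signals from HepG2 cells 24 h after dosing. Cis-promoter reporter units, transiently transfected, were read by RT-PCR plus capillary electrophoresis.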

The nature of assay [8]: ATG_BRE_CIS: Attagene CIS-FACTORIAL HepG2 Assay for human Bone Morphogenetic Protein (BMP) Response Element (BRE) (AID 2282933). To be noted: HepG2 BMP response element reporter, Attagene transcription factor profiling; actives raise or lower the signal. The essentials:
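Transient MRTU transfection of human HepG2 liver cells; 24 h compound treatment; total RNA isolated, reverse-transcribed, PCR-amplified, 6-FAM labelled, HpaI-cut, capillary electrophoresis. DMSO = negative control/baseline, bidirectional fit.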

Assay [9] concerns the target Retinoic acid receptor alpha (Homo sapiens) (UniProt P10276). Description: ATG_DR5_RAR_CIS: Attagene CIS-FACTORIAL HepG2 Assay for human Retinoic Acid Receptor Alpha (RARE), DR5 submotif (AID 2282934).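 For AC50: reporter responds to endogenous RAR alpha beta and gamma in HepG2 not RARA alone.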 As to conditions: HepG2 Attagene cis-factorial RARE DR5 reporter, mRNA; actives raise or lower the signal. The essentials:
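HepG2 cells transiently transfected with multiplexed reporter units under cis (DR5 RARE) promoters, so endogenous transcription factor activity is measured. After 24 h compound exposure, reporter mRNA is quantified by RT-PCR with fluorescent labelling and capillary electrophoresis; bidirectional fitting versus DMSO.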

Here are results for 20 compounds from PubChem BioAssay (EPA / NIEHS).

Activity calls are given as the source filed them. Rule for the calls: active = hit-call score of the fitted dose curve at least 0.9, where 1 is the maximum; inactive = score below 0.9.

In general, AC50 refers to the concentration at which the activity in the assay is half-maximal.

Sequence of Retinoic acid receptor alpha (Homo sapiens) (P10276 whole entry, looked up): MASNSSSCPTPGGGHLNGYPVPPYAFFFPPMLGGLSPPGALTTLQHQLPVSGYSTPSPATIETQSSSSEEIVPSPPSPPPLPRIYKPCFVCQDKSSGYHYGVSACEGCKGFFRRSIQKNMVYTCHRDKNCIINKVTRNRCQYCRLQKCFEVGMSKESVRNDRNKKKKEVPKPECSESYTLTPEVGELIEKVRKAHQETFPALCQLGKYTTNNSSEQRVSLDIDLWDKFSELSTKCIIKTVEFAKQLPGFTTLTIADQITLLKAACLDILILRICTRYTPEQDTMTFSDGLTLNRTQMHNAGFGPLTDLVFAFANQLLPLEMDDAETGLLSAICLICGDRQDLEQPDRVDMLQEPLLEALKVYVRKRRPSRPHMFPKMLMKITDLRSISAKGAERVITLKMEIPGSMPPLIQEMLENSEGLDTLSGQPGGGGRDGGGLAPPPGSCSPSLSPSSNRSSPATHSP
Sequence of Aryl hydrocarbon receptor (Homo sapiens) (P35869 whole entry, looked up): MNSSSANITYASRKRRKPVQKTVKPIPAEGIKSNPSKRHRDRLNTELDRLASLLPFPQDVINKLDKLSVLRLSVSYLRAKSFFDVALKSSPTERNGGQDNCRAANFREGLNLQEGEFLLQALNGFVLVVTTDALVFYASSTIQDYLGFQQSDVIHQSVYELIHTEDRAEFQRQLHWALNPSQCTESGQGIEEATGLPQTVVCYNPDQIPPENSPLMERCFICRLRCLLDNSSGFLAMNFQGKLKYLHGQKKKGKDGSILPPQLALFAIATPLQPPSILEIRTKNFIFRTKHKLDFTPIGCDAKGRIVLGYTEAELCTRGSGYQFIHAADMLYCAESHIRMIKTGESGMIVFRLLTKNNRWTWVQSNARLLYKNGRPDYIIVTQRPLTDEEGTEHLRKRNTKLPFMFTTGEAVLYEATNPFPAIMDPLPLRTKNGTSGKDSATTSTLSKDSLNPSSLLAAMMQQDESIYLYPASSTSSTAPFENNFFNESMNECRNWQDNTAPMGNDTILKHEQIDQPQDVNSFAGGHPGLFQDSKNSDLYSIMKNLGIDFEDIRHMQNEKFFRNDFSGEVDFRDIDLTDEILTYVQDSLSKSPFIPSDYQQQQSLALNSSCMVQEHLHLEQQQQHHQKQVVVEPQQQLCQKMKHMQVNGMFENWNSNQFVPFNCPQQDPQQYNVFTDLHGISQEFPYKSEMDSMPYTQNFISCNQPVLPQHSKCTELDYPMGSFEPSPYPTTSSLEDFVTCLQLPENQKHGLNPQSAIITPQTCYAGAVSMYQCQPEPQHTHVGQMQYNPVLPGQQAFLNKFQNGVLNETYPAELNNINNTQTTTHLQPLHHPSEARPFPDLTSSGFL
Sequence of CCAAT/enhancer-binding protein beta (Homo sapiens) (P17676 whole entry, looked up): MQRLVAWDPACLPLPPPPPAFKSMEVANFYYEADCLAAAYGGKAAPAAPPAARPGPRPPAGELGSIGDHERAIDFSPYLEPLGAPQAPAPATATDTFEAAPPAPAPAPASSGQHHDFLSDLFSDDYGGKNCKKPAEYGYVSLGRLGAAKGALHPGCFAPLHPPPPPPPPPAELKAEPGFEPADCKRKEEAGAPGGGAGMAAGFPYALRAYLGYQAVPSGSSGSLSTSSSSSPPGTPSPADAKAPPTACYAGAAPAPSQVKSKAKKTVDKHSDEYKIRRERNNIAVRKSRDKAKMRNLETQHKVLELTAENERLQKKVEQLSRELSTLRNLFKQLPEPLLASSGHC

For the compound `CCCCCCCCCC(C)=O`, the compound was called inactive in assay [1], in assay [2], in [3], in assay [4], in assay [5] and in assay [6]. In addition, the compound was called inactive in [7], in [8] and in [9].
For `CC(=O)OC/C=C(/C)CCC=C(C)C`, the call in [1], in [2], in assay [3], in assay [6], in [7] and in [8] was inactive.
With `CCCCCCCCCCCC(=O)N(C)CC(=O)O`, the compound was called inactive in assay [1], in assay [2], in assay [5], in [6], in assay [7] and in assay [8]. The compound was called inactive in assay [9]. Besides, the concentration at half-maximal activity (AC50) in assay [3] is 97.5 µM (active).
As to `CC(=O)OCCc1ccccc1`, the outcome in assay [1], in assay [2], in assay [3], in assay [4], in assay [5] and in assay [6] was inactive. Further, the compound was classed as inactive in assay [7], in assay [8] and in [9].
With `CC(C)(C)N`, the compound was classed as inactive in assay [1], in assay [2], in assay [3], in assay [4], in assay [5] and in assay [6]. Moreover, the compound was called inactive in assay [7], in assay [8] and in [9].
In the case of `CO[Si](C)(C)OC`, the compound was classed as inactive in assay [1], in assay [2], in [3], in assay [4], in [6] and in assay [7]. The result in assay [8] and in assay [9] was inactive. In assay [5], the AC50 is 0.376 µM (active).
For the compound `CC(C)c1ccc2ncccc2c1`, the compound was classed as inactive in assay [1], in assay [2], in [4], in [5], in [6] and in [7]. The outcome in assay [8] and in assay [9] was inactive. Further, in assay [3], the half-maximal activity concentration (AC50) was 53.5 µM (active).
In the case of `CCc1cccc(C)c1N(C(=O)CS(=O)(=O)O)C(C)COC` (stereo not drawn), the result in [1], in assay [2], in assay [3], in assay [5], in assay [6] and in assay [7] was inactive. Moreover, in [8], the compound was classed as inactive.
Regarding `O=C(O)/C=C/c1ccccc1`, the outcome in assay [1], in assay [2], in [3], in [4], in assay [5] and in [6] was inactive. Further, the outcome in assay [7], in assay [8] and in assay [9] was inactive.
Turning to `O=C(O[C@@H]1Cc2c(O)cc(O)cc2O[C@@H]1c1cc(O)c(O)c(O)c1)c1cc(O)c(O)c(O)c1`, the result in [1], in [2], in assay [4], in assay [5], in assay [7] and in assay [9] was inactive. Moreover, the values for the AC50 in [3], in [6] and in assay [8] were 20.8 µM (active), 72.5 µM (active) and 3.86 µM (active), respectively.
On to `CCCCNS(=O)(=O)c1ccccc1`, for which the result in assay [1], in assay [2], in [3], in assay [4], in assay [5] and in [7] was inactive. Moreover, the outcome in assay [8] and in [9] was inactive.
For `COC(=O)C=Cc1ccccc1`, the result in assay [1], in assay [2], in [3], in assay [4], in assay [5] and in assay [6] was inactive. The outcome in assay [7] and in assay [8] was inactive.
Take `O=C(O)c1cc(O)c2ccccc2c1O`: the outcome in [1], in assay [3], in assay [7] and in assay [8] was inactive. In addition, the AC50 in [2] was 5.04 µM (active); in assay [4] it was 42.5 µM (active); in assay [5], 0.0305 µM (active); in assay [9], 22.8 µM (active).
Take `C=CC(=O)O[C@H]1C[C@@H]2CC[C@@]1(C)C2(C)C`: the AC50 in [1] is 180 µM (active); in assay [6] it was 75.3 µM (active); in [7], 100 µM (active); in assay [9], 177 µM (active). For the same compound, the result in [2], in [3], in assay [4], in assay [5] and in assay [8] was inactive.
Turning to `CCNc1nc(NC(C)(C)C)nc(OC)n1`, the call in assay [1], in assay [2], in assay [3], in assay [4], in [5] and in assay [6] was inactive. Besides, the compound was classed as inactive in [7], in assay [8] and in assay [9].
Regarding `Cc1ccccc1CCO`, the outcome in [1], in [2], in assay [3], in assay [4], in assay [5] and in assay [6] was inactive. Also, the outcome in assay [7], in [8] and in [9] was inactive.
Take `Nc1cccc(N)n1`: the call in assay [1], in [2], in [3], in assay [4], in [6] and in [7] was inactive. The call in [8] and in assay [9] was inactive. Besides, the AC50 in assay [5] was 52.3 µM (active).
On to `O=C(OCCc1ccccc1)c1ccccc1`, for which the call in assay [1], in assay [2], in assay [3], in assay [6], in [7] and in [8] was inactive. Further, in assay [9], the compound was called inactive.
`CC(C)CC(=O)OCc1ccccc1`: the result in assay [1], in assay [2], in assay [3], in [4], in assay [5] and in assay [7] was inactive. The call in [8] and in [9] was inactive.
Consider `COC(OC)(C(=O)c1ccccc1)c1ccccc1`, for which the call in assay [1], in assay [2], in assay [3], in [5], in assay [6] and in assay [7] was inactive. In addition, the outcome in assay [8] and in assay [9] was inactive. In assay [4], the AC50 is 49.8 µM (active).
